Most compounds without a hit are left out; they make up all but 27% or so of the library.
CYP2C19 inhib – inhibitors of human CYP2C19. P33261. CYP2C19 Supersomes, luciferin-H EGE luminescence, 30 min. inhibition, % at 5 µM. 96,000 compounds, 21% hits. AID 778;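 active = CYP2C19 inhibition above a set limit at 5 µM in the primary screen, cut at about 50% in these data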;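 note: plate controls were negative control wells for no effect and 2.5 mM tranylcypromine positive control for full effect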
CYP2C9 act – activators of human CYP2C9; P11712; recombinant CYP2C9, luciferin-H conversion, luminescence; hits give high values; factor 1 = untreated enzyme, 0 = blocked; activation factor at 5 µM; 96,000 compounds, 1.4% hits; AID 1024;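 active = activation factor of 2 or more for CYP2C9 at a 5 µM dose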;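 note: 0 = sulfaphenazole-blocked wells and 1 = vehicle-only wells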
Target sequence (P11712 whole entry, looked up): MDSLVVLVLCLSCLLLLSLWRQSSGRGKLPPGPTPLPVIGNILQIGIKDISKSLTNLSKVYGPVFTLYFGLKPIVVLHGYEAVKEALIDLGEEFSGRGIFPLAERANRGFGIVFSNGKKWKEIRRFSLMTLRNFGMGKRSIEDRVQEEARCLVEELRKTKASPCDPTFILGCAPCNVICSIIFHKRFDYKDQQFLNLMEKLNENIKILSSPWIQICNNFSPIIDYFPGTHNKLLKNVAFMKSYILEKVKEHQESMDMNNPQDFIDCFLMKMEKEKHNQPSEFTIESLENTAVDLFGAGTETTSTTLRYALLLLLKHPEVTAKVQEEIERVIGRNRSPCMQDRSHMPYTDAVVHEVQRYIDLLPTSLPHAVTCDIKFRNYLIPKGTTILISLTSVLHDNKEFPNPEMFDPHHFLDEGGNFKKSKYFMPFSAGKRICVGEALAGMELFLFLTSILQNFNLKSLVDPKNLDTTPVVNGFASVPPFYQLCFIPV
CYP2C19 act – activators of human cytochrome P450 2C19 | P33261 | recombinant CYP2C19, luciferin-H EGE luminescence; hits give high values; 0 = fully inhibited enzyme, 1 = untreated enzyme | activation factor at 5 µM | 96,000 tested, under 10 active;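 active = activation factor of at least 2 at 5 µM in the primary screen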;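 note: 0 = wells with 2.5 mM tranylcypromine and 1 = vehicle-only wells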
EphB4 antag – antagonists of human EphB4-ephrin-B2 interaction. inhibition, % at 7 µM. AID 720. EphB4 LBD / TNYL-RAW-Alexa532 peptide, fluorescence polarization. P54760. 97,000 compounds, 0.15% hits;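 active = inhibition above the screen-wide mean inhibition plus 3 SD, cut at about 15% in these data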;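 note: 0% = DMSO wells and 100% = excess unlabeled TNYL-RAW peptide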
CYP2C9 inh – inhibitors of human CYP2C9 | P11712 | 96,000 compounds, 20% hits | CYP2C9 Supersomes, luciferin-H conversion, luminescence | inhibition, % at 5 µM;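 active = blocking of liver enzyme CYP2C9 beyond about 50% at 5 µM, limit read from the data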
* = called active by the depositor; / = no result shown.

SMILES	CYP2C19 inhib	CYP2C9 act	CYP2C19 act	EphB4 antag	CYP2C9 inh
Cc1nc(SCc2ccc([N+](=O)[O-])cc2)nc2ccccc12	9	1	0.9	1	-1
O=C(Nc1cccc(C(F)(F)F)c1)N1CCC(c2nc(-c3ccc(F)cc3)no2)CC1	41	0.4	0.6	-2	56*
O=C1CSC(c2cn(-c3ccccc3)nc2-c2cc3ccccc3oc2=O)N1Cc1ccccc1 (stereo not drawn)	-12	0.7	1.1	3	30
CCN(CC)C1CC(=O)N(c2cccc(C)c2)C1=O (stereo not drawn)	26	1.1	0.7	/	-10
CCn1ncc(Cl)c1C(=O)NC(C)c1ccccc1 (stereo not drawn)	62*	0.8	0.4	3	20
COc1cc(C(=O)NCCC2=CCCCC2)cc(OC)c1OC	75*	0.7	0.2	/	32
CC(C)C(=O)Nc1ccc(Cc2ccc(NC(=O)C(C)C)c(O)c2)cc1O	64*	0.1	0.4	-8	93*
COc1ccc(C/C(N)=N/OC(=O)Cc2ccccc2)cc1	0	1	1	-2	0
CCC(Oc1ccccc1)C(=O)Nc1nnc(C)s1 (stereo not drawn)	41	0.4	0.6	7	63*
O=C(Nc1nccs1)C1CCCN1S(=O)(=O)c1ccc(F)cc1 (stereo not drawn)	39	0.4	0.6	-4	62*
COc1ccccc1/C=N/NC(=Nc1ccc(C)cc1)c1nc2ccccc2s1	-1	1	1	5	1
CSc1nnc(Nc2ccccc2C)s1	68*	0.7	0.3	-6	26
O=C(NCCN1CCOCC1)c1cc2c(=O)n3ccccc3nc2n1Cc1ccccc1	55*	0.6	0.5	0	44
COC(=O)c1ccccc1NC(=O)c1cccc(NC(=O)c2ccc(Br)o2)c1C	35	0.9	0.6	1	14
Cc1cc(C)cc(NC(=O)C2(c3ccccc3)CC2(Cl)Cl)c1 (stereo not drawn)	28	0.6	0.7	-2	43
CC(C)N(Cc1cc2ccccc2[nH]c1=O)C(=O)C(C)(C)C	11	0.9	0.9	5	8
Cc1ccc(NC(=O)C2CCN(S(=O)(=O)c3cccc4cccnc34)CC2)nc1	68*	1.5	0.3	0	-46
CS(=O)(=O)N(Cc1ccc(Cl)cc1)c1ccc(C(=O)NCCC2=CCCCC2)cc1	-12	0.9	1.1	-4	6
Nc1nc(SCc2ccc3c(c2)OCO3)n[nH]1	-13	1.1	1.1	2	-14
Cc1cc(C)nc(N2CCC(C(=O)Nc3ccc4c(c3)OCO4)CC2)n1	14	1	0.9	-10	4
Cc1nn(C)c(Oc2cccc(Cl)c2)c1C(=O)Nc1ccc(F)cc1F	14	1	0.9	6	0
CCCC(=O)NC(C)c1nc2ccccc2n1CC (stereo not drawn)	29	1.4	0.7	-9	-36
CCOC(=O)c1ccccc1N/C=C1\CCCCC1=O	/	/	/	9	/
CSC1=C(C#N)C2(CCCC2)C(C#N)=C(N)N1	77*	0.4	0.2	3	63*
N#CC1=C(N)SC(N)=C(C#N)C1Cc1ccccc1	46	0.7	0.5	14	34
SMILES	CYP2C19 inhib	CYP2C9 act	CYP2C19 act	EphB4 antag	CYP2C9 inh
COc1ccc(CNC(=O)c2cccnc2Sc2ccc(Cl)cc2)cc1	-6	1	1.1	4	5
COc1cc(C(C(=O)NC2CCCCC2)N(Cc2cccs2)C(=O)Cc2c[nH]c3ccccc23)cc(OC)c1OC (stereo not drawn)	73*	0.4	0.3	-8	58*
COC(=O)C(NC(C)=O)(Nc1ccc(Br)cn1)C(F)(F)F (stereo not drawn)	82*	0.7	0.2	/	29
O=C1C(Nc2ccccc2)=C(N2CCCCC2)C(=O)c2ccccc21	68*	0.5	0.3	5	50
COc1ccccc1CNC(=O)Cn1cnc2ccccc2c1=O	41	0.7	0.6	/	27
CC12CC3(C)CC(C)(C1)CC(C(=O)Nc1nn[nH]n1)(C2)C3	54*	0.9	0.5	1	15
COc1ccc(NC(=O)c2sccc2SCc2cccc(C(F)(F)F)c2)cc1	50*	0.3	0.5	5	69*
Cc1ccc(C)c(-c2csc(N)c2C(=O)OC(C)C)c1	69*	0.3	0.3	7	67*
O=C(CSc1nnc(-c2ccncc2)n1Cc1ccco1)Nc1ccccc1Cl	97*	0.1	0	6	89*
Cc1ccc(O)c(C2=NCCNC(C(F)(F)F)=C2)c1	4	0.6	1	-3	42
Cc1c(NS(=O)(=O)CC23CCC(CC2=O)C3(C)C)c(=O)n(-c2ccccc2)n1C (stereo not drawn)	55*	1	0.5	-10	-5
CCN(CC)C(=O)c1sc2nc(N3CCOCC3)c3c(c2c1N)CCCC3	-2	0.5	1	-3	52*
O=C1c2ccccc2C(Nc2ccc3nc(-c4cccnc4)[nH]c3c2)N1Cc1ccco1 (stereo not drawn)	26	0.1	0.7	/	93*
COc1cc(S(=O)(=O)N2CCCCC2)ccc1NC(=O)c1ccccc1Cl	/	/	/	3	/
O=C(NCC1COc2ccccc2O1)c1cc2ccccc2o1 (stereo not drawn)	/	/	/	1	/
Cn1c(-c2ccc(Br)o2)nc2cc(Br)ccc21	26	0.9	0.7	0	9
COc1ccc(-c2noc(C3CCCN(C(=O)c4cccs4)C3)n2)cc1 (stereo not drawn)	85*	0.1	0.1	13	89*
O=C(Cc1cccc2ccccc12)N/N=C/c1ccc(Sc2cccc3cccnc23)o1	53*	0.2	0.5	1	82*
COc1ccc(S(=O)(=O)N2CCN(C(=O)c3ccco3)CC2)cc1OC	45	1.1	0.6	0	-6
O=c1c(C(c2ccccc2)c2c(O)sc3ccccc3c2=O)c(O)sc2ccccc12	1	0.1	1	0	95*
Cc1c(C=O)c2ccccn2c1C(=O)c1ccccc1	85*	0.1	0.1	3	90*
Cc1nnc(SCC(=O)NC(=O)NCc2ccco2)n1Cc1ccccc1	16	0.3	0.8	0	67*
Cc1ccc(NC(=O)CCN2CCN(C/C=C/c3ccccc3)CC2)cc1C	2	2.2*	1	-3	-119
CC(C)CCN(C(=O)Nc1ccccc1)C(C)c1cccs1 (stereo not drawn)	17	0.3	0.8	-4	74*
O=S(=O)(CCSc1nc2ccccc2s1)c1nc2ccccc2s1	24	0.3	0.8	-1	74*
CCOC(=O)CNS(=O)(=O)c1c(C)noc1C	28	1	0.7	-5	-3
COCc1cc(=O)[nH]c(SCC(=O)Nc2ccccc2)n1	11	0.8	0.9	2	24
c1ccc(C2=Nn3c(nnc3-c3ccccn3)SC2)cc1	23	0.9	0.8	-6	8
Cc1nn(Cc2c(F)c(F)c(F)c(F)c2F)c(C)c1NC(=O)c1cccc(COc2ccc(Cl)cc2)c1	10	0.9	0.9	0	13
